Shown is part of a subset that was picked to be rich in hits.
Methyltransferases: Primary Screen for Target Class Profiling of Small Molecule Inhibitors of Methyltransferases | purified enzyme, MTase-Glo SAH luminescence; hits give low values | calls only at 40 µM | actives 3.9% (n = 25,000) | AID 1745853, 2022; call rule not given here
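Each enzyme was reacted with SAM and its substrate, with compounds tested once at 40 uM; SAH formed was read by MTase-Glo luminescence.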
* hit, by the source's call; ! = not active in a repeat. % is scaled to controls: 0 for no effect and ±100 for the full control effect.

Screening CCN1c2cc(C(=O)NCCc3ccccc3)ccc2C(=O)N2CCCCC21 (stereo not drawn) returned Methyltransferases inactive.
`CC(C)NC(=O)c1ccc2c(=O)n(C(C)C)c3nn(CC(=O)N(C)c4ccccc4)c(=O)n3c2c1` gave Methyltransferases inactive.
Screening Cc1ccc(CN2C(=O)c3nc4ccccc4n3CC2(C)C(=O)NCc2ccccc2)o1 (stereo not drawn) returned Methyltransferases inactive.
For CCCOc1ccc(CN2C(=O)c3cc4occc4n3CC2(C)C(=O)NC2CCCCCCC2)cc1 (stereo not drawn) the results were Methyltransferases inactive.
`CC1(C(=O)NCc2ccccc2Cl)Cn2cnc(C(=O)NCCCc3ccccc3)c2C(=O)N1C1CC1` (stereo not drawn) gave Methyltransferases inactive.
For COc1cc(O)cc(/C=C/c2cccc(O)c2)c1 the results were Methyltransferases inactive.
CCOC(=O)C1(CCOc2ccccc2)CCN(Cc2ccc(O)c(Cl)c2)CC1 was read as Methyltransferases inactive.
CN1CCC[C@@H]1Cc1c[nH]c2ccc(CCS(=O)(=O)c3ccccc3)cc12 was read as Methyltransferases active!.
Cc1c[nH]c2nccc(Oc3c(F)cc(Nc4cc(Cl)nc(N)n4)cc3F)c12 was read as Methyltransferases active.
For COc1ccccc1CNCCCCCCNCCCCCCCCNCCCCCCNCc1ccccc1OC the results were Methyltransferases active.
For CCCN1C(=O)c2cc(C(=O)N3CCN(Cc4ccccc4)CC3)nn2CC1(C)C(=O)NC1CCCC1 (stereo not drawn) the results were Methyltransferases inactive.
CCOC(=O)c1ccc2c(c1)[C@@H]1C=CC[C@@H]1[C@H](c1ccccc1C(F)(F)F)N2 was read as Methyltransferases inactive.
For CC1(C(=O)NC2CCCCCC2)Cn2c(nc3ccccc32)C(=O)N1Cc1cccc(Cl)c1 (stereo not drawn) the results were Methyltransferases inactive.
Cc1ccc(CNC(=O)CSc2nnc3n(CC(C)C)c(=O)c4ccccc4n23)cc1 was read as Methyltransferases inactive.
Screening CCOCCCN1C(=O)c2cc3c(OC)ccc(OC)c3n2CC1(C)C(=O)NC1CCCCCC1 (stereo not drawn) returned Methyltransferases inactive.
For Cc1ccc(CNC(=O)CCc2nnc3n(Cc4ccccc4Cl)c(=O)c4ccccc4n23)cc1 the results were Methyltransferases inactive.
C=C1CC2OC(=O)C(COC)C2C(OC(=O)/C(C)=C\C)CC2(C)OC1=CC2=O (stereo not drawn) was read as Methyltransferases inactive.
`COC(=O)c1ccc(=O)c2nc3/c(=C/O)c(O)cc(=O)c3[nH]c12` gave Methyltransferases active.
CC1CCCC(NC(=O)C2(C)Cn3c(cc4sccc43)C(=O)N2CCc2ccccc2)C1C (stereo not drawn) was read as Methyltransferases inactive.
For CC(C)NC(=O)NC1CC2(CCN(C(=O)Cc3ccc(O)cc3)CC2)c2ccccc21 (stereo not drawn) the results were Methyltransferases inactive.
Screening O=C(NCCc1ccc(Cl)cc1)c1ccc2c(=O)nc3c(-c4ccccc4F)n[nH]n3c2c1 returned Methyltransferases inactive.
`Cc1ccc(NC(=O)CSc2nnc3n(CCc4ccccc4)c(=O)c4ccccc4n23)cc1` gave Methyltransferases inactive.
COc1ccc(C(=O)N2CC[C@H](c3nnc(-c4ccccc4)o3)C2)cc1 was read as Methyltransferases inactive.
Cc1ccc(CNC(=O)c2ccc3c(=O)nc4c(-c5cccc(F)c5)n[nH]n4c3c2)cc1 was read as Methyltransferases inactive.
Screening COc1cccc(N2CCN(C(=O)CCc3nnc4n(Cc5ccccc5)c(=O)c5ccccc5n34)CC2)c1 returned Methyltransferases inactive.
`CCOc1ccc(N2C(=O)c3cc(-c4ccccc4)nn3CC2(C)C(=O)NCc2ccccc2OC)cc1` (stereo not drawn) gave Methyltransferases inactive.
Screening Cc1ccc(CCN2C(=O)c3cc4ccccc4n3CC2(C)C(=O)NC2CCCC2)cc1 (stereo not drawn) returned Methyltransferases inactive.
For CC(=O)Nc1c2n(c3ccc(F)cc13)CC(C)(C(=O)NC1CCCC1)N(CCCOC(C)C)C2=O (stereo not drawn) the results were Methyltransferases inactive.
`Oc1ccc(/C=C/c2cc(O)cc(O)c2)cc1` gave Methyltransferases inactive.
CN(C)c1ccc(NC(=O)NS(=O)(=O)c2ccc(Cl)cc2)cc1 was read as Methyltransferases active.
Screening Cc1ccc(-c2n[nH]n3c2nc(=O)c2ccc(C(=O)NC4CCC(C)CC4)cc23)cc1 (stereo not drawn) returned Methyltransferases inactive.
For CCCN1C(=O)c2c(C(=O)Nc3cc(C)ccc3C)ncn2CC1(C)C(=O)NCc1ccc(OC)cc1 (stereo not drawn) the results were Methyltransferases inactive.
Cc1ccccc1CSc1nnc2n(Cc3ccccc3)c(=O)c3ccccc3n12 was read as Methyltransferases inactive.
For CC(C)CCNC(=O)C1(C)Cn2c(cc3ccccc32)C(=O)N1Cc1cccc(F)c1 (stereo not drawn) the results were Methyltransferases inactive.
Screening CN1C(=O)c2cc3ccccc3n2CC1(C)C(=O)NCC(=O)NCCc1cccs1 (stereo not drawn) returned Methyltransferases inactive.
For CCCN1C(=O)c2c(C(=O)NCc3ccccc3F)ncn2CC1(C)C(=O)NC1CCCC1 (stereo not drawn) the results were Methyltransferases inactive.
For Cc1cccc(-c2n[nH]n3c2nc(=O)c2ccc(C(=O)N4CCN(c5cc(C)ccc5C)CC4)cc23)c1 the results were Methyltransferases inactive.
For Cn1cc(-c2ccc(F)c(C(F)(F)F)c2)nc1C1CCN(c2ncnc3[nH]ncc23)CC1 the results were Methyltransferases active.
For O=C1CN(Cc2ccccc2F)S(=O)(=O)c2ccccc2N1Cc1ccccc1 the results were Methyltransferases inactive.
Screening CCOc1ccccc1CNC(=O)c1cc2n(n1)CC(C)(C(=O)NCc1ccccc1)N(C)C2=O (stereo not drawn) returned Methyltransferases inactive.
Screening C[C@@H](Oc1cc(-n2cnc3ccc(OC4CCN(C)CC4)cc32)sc1C(N)=O)c1ccccc1C(F)(F)F returned Methyltransferases active.
For O=C(O)/C=C/c1ccc(O)c(O[C@@H]2O[C@H](CO)[C@@H](O)[C@H](O)[C@H]2O)c1 the results were Methyltransferases inactive.
CCCn1c(=O)c2cc(F)ccc2n2c(SCC(=O)Nc3ccccc3OC)nnc12 was read as Methyltransferases inactive.
`COc1ccc(/C=C/C(=O)Nc2ccccc2C(=O)O)cc1OC` gave Methyltransferases inactive.
Screening Cc1ccc(Cn2c(=O)c3ccccc3n3c(=O)n(Cc4ccccc4Cl)nc23)cc1 returned Methyltransferases inactive.
For CN1CCN(CCOc2cc(OC3CCOCC3)c3c(Nc4c(Cl)ccc5c4OCO5)ncnc3c2)CC1 the results were Methyltransferases active.
Screening CCc1cc2c(cc3n2CC(C)(C(=O)NC2CCC(C)CC2)N(CCCOC)C3=O)s1 (stereo not drawn) returned Methyltransferases inactive.

Source: PubChem
